# Results from PubChem BioAssay (EPA / NIEHS).
# Records with an inconclusive call do not appear. Active and inactive are the calls of the source. The calls were made as follows: active = hit-call score of the fitted dose curve at least 0.9, where 1 is the maximum; inconclusive = response in the unintended direction; inactive = score below 0.9.
# Read-out: Cytochrome P450 2C19 (Homo sapiens) (UniProt P33261)
# Assay: CLD_CYP2C19_48hr: CellzDirect (CLD) Gene Expression Assay for xenobiotic metabolism (CYP2C19) at 48 hours (AID 2283700);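 also: fitted upward so actives raise CYP2C19 mRNA above the 0.2% DMSO vehicle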
# Description: CLD_48hr is a cell-based, multiplexed-readout assay that uses hepatocyte, a human liver primary cell, with measurements taken at 48 hours after chemical dosing in a 96-well plate.CLD_CYP2C19_48hr is one of 16 assay component(s) measured or calculated from the CLD_48hr assay. It is designed to make measurements of mRNA induction, a form of inducible reporter, as detected with chemiluminescence signals by Quantitative Nuclease Protection Assay (qNPA) technology.Data from the assay component CLD_CYP2C19_48hr was analyzed at the endpoint, CLD_CYP2C19_48hr, in the positive analysis fitting direction relative to DMSO as the negative control and baseline of activity. Using a type of inducible reporter, gain-of-signal activity can be used to understand changes in the reporter gene as they relate to the gene CYP2C19. Furthermore, this assay endpoint can be referred to as a primary readout. To generalize the intended target to other relatable targets, this assay endpoint is annotated to the cyp intended target family, where subfamily is xenobiotic metabolism.
# Human hepatocyte cultures were treated daily for two consecutive days with fresh dosing solutions containing appropriate concentrations of the 320 ToxCast chemicals (chemical identities were blinded to CellzDirect and other ToxCast collaborators), vehicle control (0.2% DMSO), and positive control inducers as summarized in Table 1. Due to the large number of treatment groups and chemicals examined, the ToxCast chemicals were divided into two groups (spanning two independent cultures of hepatocytes from separate donor preparations (Hu778: ToxCast plates 1 and 2; Hu776: ToxCast plates 3 and 4). Each preparation of human hepatocyte cultures was treated with respective vehicle control, medium only control, set of six positive controls/reference chemicals for the five hepatic receptor pathways, and a subset of eight of the ToxCast chemicals (indoxacarb, pyrithiobac-sodium, norflurazon, cyhalofop-butyl, methomyl, thiram, acetochlor, and propiconazole). These replicate data, coupled with internal replicates designed within the blinded ToxCast chemical library, provided additional data to evaluate interindividual differences between hepatocyte preparations and their potential impact on chemical profiles.Cell morphology and integrity were evaluated using phase-contrast microscopy as an indicator of hepatocyte cell health (Tyson & Green, 1987). Cultures for each treatment group (i.e., media, vehicle [0.2% DMSO], positive control inducers [multiple concentrations], and the ToxCast chemicals [multiple concentrations]) were observed and cell morphology was assessed relative to vehicle control cultures at each harvest time point (0, 6, 24, or 48 h). […] Images were evaluated at the conclusion of the study to assess changes in cell integrity and account for the effects of chemical exposure on uncharacteristic changes in concentration-dependent gene expression profiles. The results from these determinations of apparent cytotoxicity were annotated (yes/no) alongside the corresponding qNPA data for reference.At the conclusion of each treatment period, hepatocyte cultures (96-well) were washed with 1 volume of HBSS, lysed by addition of 25 ul ArrayPlate lysis buffer (HTG, Tucson, AZ), and 70 ul/well of Denaturation Oil, denatured by incubation at 95C for 10 min, and frozen at approximately -70C until analysis by nuclease protection assay (qNPA) (Roberts et al., 2007). For qNPA analysis, cell lysates were thawed at 50C for approximately 30 min, qNPA probes were added, and samples were incubated at 95C for 10 min to begin the detection process by denaturing the target RNA, dissociating the duplexes and secondary structure hybridization. At the conclusion of the hybridization period, S1 nuclease reagent was added to each sample to digest all nonprotected nucleotides at 50C for 60-90 min. […]
# Sequence of Cytochrome P450 2C19 (Homo sapiens) (P33261 whole entry, looked up): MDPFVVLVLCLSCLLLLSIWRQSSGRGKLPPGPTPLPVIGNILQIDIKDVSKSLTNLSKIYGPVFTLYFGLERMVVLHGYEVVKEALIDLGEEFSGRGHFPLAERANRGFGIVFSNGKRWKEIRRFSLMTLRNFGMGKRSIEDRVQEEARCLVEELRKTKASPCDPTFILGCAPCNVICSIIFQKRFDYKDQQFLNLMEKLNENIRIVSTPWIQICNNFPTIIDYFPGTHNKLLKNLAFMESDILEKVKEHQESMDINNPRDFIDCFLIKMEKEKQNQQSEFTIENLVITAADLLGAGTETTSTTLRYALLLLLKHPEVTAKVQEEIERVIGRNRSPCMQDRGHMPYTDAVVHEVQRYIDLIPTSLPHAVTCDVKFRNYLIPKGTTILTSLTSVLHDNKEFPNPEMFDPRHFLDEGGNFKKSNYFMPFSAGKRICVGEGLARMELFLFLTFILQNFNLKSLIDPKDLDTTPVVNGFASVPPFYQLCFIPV
row,Compound,outcome
1,CC1(C)C(C=C(Cl)Cl)C1C(=O)OCc1cccc(Oc2ccccc2)c1 (stereo not given),inactive
2,CCCCOC(=O)C(C)Oc1ccc(Oc2ccc(C(F)(F)F)cn2)cc1 (stereo not given),inactive
3,COC(=O)c1ccccc1S(=O)(=O)NC(=O)Nc1nc(OC(F)F)cc(OC(F)F)n1,inactive
4,Oc1ccc(C(c2ccc(O)cc2)C(Cl)(Cl)Cl)cc1,inactive
5,CCSC(=O)N(CC(C)C)CC(C)C,inactive
6,CCOC(=O)C(C)Oc1ccc(Oc2cnc3cc(Cl)ccc3n2)cc1 (stereo not given),inactive
7,CCCCC(CC)COC(=O)c1ccccc1C(=O)O (stereo not given),inactive
8,CCC(O)=C1C(=O)CC(C(=O)O)CC1=O (stereo not given),inactive
9,COc1c(Cl)ccc(Cl)c1C(=O)O,inactive
10,CCOC(=O)C(C)Oc1ccc(Oc2nc3ccc(Cl)cc3o2)cc1 (stereo not given),inactive
11,COc1nc(C)nc(NC(=O)NS(=O)(=O)c2ccccc2OCCCl)n1,inactive
12,c1ccc(Nc2ccccc2)cc1,inactive
13,CCCCCCC(C)OC(=O)COc1nc(F)c(Cl)c(N)c1Cl (stereo not given),inactive
14,CCCCOC(=O)[C@@H](C)Oc1ccc(Oc2ccc(C(F)(F)F)cn2)cc1,inactive
15,COC(=O)c1ccc(I)cc1S(=O)(=O)NC(=O)Nc1nc(C)nc(OC)n1,inactive
16,CCCOC(=O)c1ccc(C(=O)OCCC)nc1,inactive
17,COC(=O)CSc1cc(N=c2sc(=O)n3n2CCCC3)c(F)cc1Cl,inactive
18,CCC(C)OC(=O)N1CCCCC1CCO (stereo not given),inactive
19,CCN(CC)C(=O)c1cccc(C)c1,inactive
20,C#CCOC(=O)[C@@H](C)Oc1ccc(Oc2ncc(Cl)cc2F)cc1,inactive
21,OB(O)O,inactive
22,COC(=O)c1ccc(CNS(C)(=O)=O)cc1S(=O)(=O)NC(=O)Nc1nc(OC)cc(OC)n1,inactive
23,CCCN(CCC)C(=O)SCC,inactive
24,COC(=O)c1cccc(C)c1S(=O)(=O)NC(=O)Nc1nc(OCC(F)(F)F)nc(N(C)C)n1,inactive
25,CCCOC(=O)NCCCN(C)C,inactive
